The values below come from PubChem BioAssay (NCATS).

Structures are written as SMILES. Records with an inconclusive call do not appear. A number with no mark means an inactive call. Active and inactive are the calls of the source. Calls follow the shape of the dose curve; as a rule, active = well fitted cell-killing curve with a large enough effect; inconclusive = small, poorly fitted or top-dose-only effect, or effect the other way; inactive = no such curve, though single readings can be large or run the other way.

Experiment [1] can be described thus: Viability qHTS for spleen associated tyrosine kinase inhibitor (SYKi) naive MV4-11 cells (AID 1963823). Also: nearly all actives have a fitted effect of over 40% in size. The essentials:
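SYK inhibitor-naive MV4-11 cells, 500 per well, exposed to compounds for 72 hr at 37 C, 5% CO2. Viability read as CellTiter-Glo luminescence after 10 min at room temperature.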
On the technique in general: qHTS replaces the single test concentration by a dilution series.

A short description of experiment [2]: Viability qHTS for spleen associated tyrosine kinase inhibitor (SYKi) drug resistant MV4-11 cells (AID 1963824). Also: nearly all actives have a fitted effect of over 35% in size. The essentials:
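CellTiter-Glo luminescence, read 10 min after reagent addition, reports viability after a 72 hr compound exposure. Cells are an MV4-11 line made resistant to SYK inhibition, seeded at 500 per well onto compound-containing plates.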
Potency is read from the fitted curve at half-maximal effect.

As to `Clc1ccc(Nc2nc3ccccc3c3nc(C4CCCCC4)[nH]c23)cc1Cl`, the Potency is 18.4 µM (active) in experiment [1] and 8.2 µM (active) in experiment [2].
Consider `C=C(C(=O)OC[C@H]1O[C@@H](OC(=O)/C=C/c2ccccc2)[C@H](O)[C@@H](O)[C@@H]1O)C(O)CO` (some centres not stated), for which the Potency in experiment [1] is 7.96 µM (active); in experiment [2], 11.2 µM (active).
For `C[C@@H]1O[C@@H](O[C@H]2[C@H](OC(=O)[C@]34CCC(C)(C)C[C@H]3C3=CCC5[C@@]6(C)CC[C@H](O[C@@H]7O[C@H](CO[C@@H]8OC[C@H](O)[C@H](O)[C@H]8O[C@@H]8OC[C@@H](O)[C@H](O)[C@H]8O)[C@@H](O)[C@H](O)[C@H]7O)C(C)(C)C6CC[C@@]5(C)[C@]3(C)C[C@H]4O)O[C@H](CO)[C@@H](O)[C@@H]2O)[C@H](O[C@@H]2O[C@H](CO)[C@@H](O)[C@H](O)[C@H]2O)[C@H](O)[C@H]1O[C@@H]1OC[C@@H](O)[C@H](O[C@@H]2OC[C@@H](O)[C@H](O)[C@H]2O)[C@H]1O` (some centres not stated), the viability (% of control) in experiment [1] was 93.4% [at 4.97 µM]. Further, the viability, % of control in experiment [2] is 88.9% [at 4.97 µM].
As to `COc1c(O[C@@H]2O[C@H](CO)[C@@H](O)[C@H](O)[C@H]2O)c(CCC(=O)O)cc2ccoc12`, the Potency entry in experiment [1] and in experiment [2] was “inactive” throughout.
`COc1cc(Nc2cnc(C#N)c(O[C@H](C)CN(C)C)n2)ncc1-c1cnn(C)c1`: the Potency in experiment [1] is 0.934 µM (active); in experiment [2], 1.32 µM (active).
On to `CC(=O)OCC1=C[C@H](O)[C@@H]2C(C(=O)O)=CO[C@@H](O[C@@H]3O[C@H](CO)[C@@H](O)[C@H](O)[C@H]3O)[C@H]12`, for which the Potency entry in experiment [1] and in experiment [2] was “inactive” throughout.
In the case of `C=C[C@H]1C(O[C@@H]2O[C@H](CO)[C@@H](O)[C@H](O)[C@H]2O)OC=C2C(=O)N3CCc4c([nH]c5ccccc45)[C@H]3C[C@H]21` (some centres not stated), the Potency result in experiment [1] and in experiment [2] was “inactive” throughout.
As to `COc1cc(C(C)=O)ccc1O[C@@H]1O[C@H](CO[C@@H]2OC[C@@H](O)[C@H](O)[C@H]2O)[C@@H](O)[C@H](O)[C@H]1O`, the Potency result in experiment [1] and in experiment [2] was “inactive” each time.
Turning to `C[C@@]12C[C@]3(O)O[C@H](O1)[C@]1(COC(=O)c4ccccc4)[C@H]3C[C@@]12O[C@@H]1O[C@H](CO)[C@@H](O)[C@H](O)[C@H]1O`, the Potency result in experiment [1] and in experiment [2] was “inactive” in each case.
With `CC(C)c1cc(C(=O)N2CC[C@H](NC(=O)C3CC3)C2)n[nH]1`, the Potency result in experiment [1] and in experiment [2] was “inactive” throughout.
Take `C[C@@H](O)[C@H](N)C(=O)N1CCC[C@H]1C(=O)N1CCC[C@H]1C(=O)N[C@H](C(N)=O)[C@@H](C)O`: the viability (% of control) in experiment [1] is 90.2% [at 9.25 µM]. Moreover, the viability, % of control in experiment [2] is 81.3% [at 9.25 µM].
For the compound `Cc1ccc(NS(=O)(=O)c2cc3c(cc2N[C@@H](C)CO)NC(=O)CC3)cc1Cl`, the Potency is 16.4 µM (active) in experiment [1] and 11.6 µM (active) in experiment [2].
`CCCC(CCC)C(=O)NCc1ccc2c(cnn2-c2ccccc2OC)c1`: the Potency in experiment [1] is 10.3 µM (active); in experiment [2], 8.2 µM (active).
In the case of `N[C@@]1(C(=O)O)CC[C@H]2[C@H](C(=O)O)[C@H]21`, the Potency result in experiment [1] and in experiment [2] was “inactive” throughout.
On to `O=C(O)Cc1cn(C2OCC(O)C(O)C2O[C@@H]2O[C@H](CO)[C@@H](O)[C@H](O)[C@H]2O)c2ccccc12` (some centres not stated), for which the Potency result in experiment [1] and in experiment [2] was “inactive” in each case.
Turning to `CNc1nc(NCc2ccc(NS(C)(=O)=O)cc2Cl)cc(-c2ccccn2)n1`, the Potency in experiment [1] was 20.6 µM (active); in experiment [2] it was 23.1 µM (active).
Consider `COc1ccc(/C=C/C(=O)O[C@H]2[C@H](O[C@H]3[C@@H]4C=CO[C@@H](O[C@@H]5O[C@H](CO)[C@@H](O)[C@H](O)[C@H]5O)[C@@H]4[C@@]4(CO)O[C@@H]34)O[C@@H](C)[C@H](O)[C@H]2OC(C)=O)cc1`, for which the Potency entry in experiment [1] and in experiment [2] was “inactive” throughout.
Consider `CN(CCO)C1CCN(c2ccc(Nc3ncc4c5ccnc(F)c5n(C5CCCC5)c4n3)nc2)CC1`, for which the Potency in experiment [1] is 0.0355 µM (active); in experiment [2], 0.0645 µM (active).
On the same counts, the results for `CCC(C)C(=O)Oc1cc(C)ccc1C1(COC(=O)C(C)C)CO1` (configuration not stated) are 2.86 µM (active) and 2.02 µM (active).
For `COc1ccc(CC2C(=O)NC(C)C(=O)N(C)C3Cc4ccc(cc4)Oc4cc(ccc4OC4OC(CO)C(O)C(O)C4O)CC(C(=O)NC(C)C(=O)NC(C)C(=O)N2C)N(C)C3=O)cc1` (configuration not stated) the same measures were 0.0155 µM (active) and 0.0098 µM (active).
For `C=C1C(=O)O[C@H]2/C=C(/C)[C@@H](OC(C)=O)C/C=C(\C)C[C@@H](OC(=O)/C(=C/C)COC(=O)/C(=C/C)CO)[C@@H]12` the same measures were 1.78 µM (active) and 1.59 µM (active).
Take `O=c1cc[nH]c(=S)[nH]1`: the Potency result in experiment [1] is “inactive”. Moreover, the Potency in experiment [2] was 11.9 µM (active).
In the case of `CC1(CO)CC[C@]2(C(=O)O[C@@H]3O[C@H](CO)[C@@H](O)[C@H](O)[C@H]3O)CC[C@]3(C)C(=CCC4[C@@]5(C)C[C@H](O)[C@H](O[C@@H]6OC[C@@H](O)[C@H](O)[C@H]6O)[C@@](C)(CO)C5CC[C@]43C)C2C1` (some centres not stated), in experiment [1], the viability (% of control) is 88.9% [at 9.25 µM]. The viability, % of control in experiment [2] was 101% [at 9.25 µM].
On to `COC(=O)C1=CO[C@@H](O[C@@H]2O[C@H](CO)[C@@H](O)[C@H](O)[C@H]2O)[C@H]2[C@@H]1C=C[C@@]21C=C([C@H](C)O)C(=O)O1`, for which the Potency result in experiment [1] and in experiment [2] was “inactive” in each case.
As for `CCOc1cc(CNC2CCCC2)cc(Cl)c1OCc1ccc(Cl)cc1`, the Potency was 4.61 µM (active) in experiment [1] and 5.8 µM (active) in experiment [2].
For `Cc1cc(C(=O)N2Cc3cnn(C)c3Nc3ccccc32)ccc1CNC(=O)N1CCN(Cc2cc(O)cc(O)c2)CC1` the same measures were “inactive” and “inactive”.
